Source: PubChem BioAssay AID1981 (Southern Research Specialized Biocontainment Screening …, 2009)
Screen size: about 2,200 compounds; about 480 (22%) were called active. How the calls were made is not given here. Not all results are given here. A call without a number means that no potency is given here. Potency and affinity values are given separately.

Experiment: S. Typhimurium GFP fluorescence dose response in modified counterscreen for PhoP regulon inhibitor project (AID 1981)
Settings: 4 h; series mostly up to 150 µM
For `Cc1nc(SCC(=O)NC(C)c2ccccc2)c2oc3ccccc3c2n1` (stereo unspecified), the outcome was “inactive”. In the case of `CCCN(CCC)CCCNS(=O)(=O)c1ccc2c(c1)oc(=O)n2C`, the outcome is reported as “inactive”. With `NC(=O)c1ccccc1NC(=O)/C=C/C(=O)O` the outcome was “inactive”. With `O=C(/C=C/c1ccccc1)N1CCN(c2c(Cl)cccc2[N+](=O)[O-])CC1` the outcome was “inactive”. With `C=CCn1c(C)cc(C(=O)CSc2nc(N)cc(N)n2)c1C` the outcome was “inactive”. For `Clc1ccc(Nc2ncnc3c2cnn3-c2ccccc2)cc1`, the outcome was “inactive”. For `CCCNC(=O)CN(C1CCCCC1)S(C)(=O)=O`, the outcome was “inactive”. In the case of `CCCCC(=O)NCCNC(=O)c1cc(OCC(F)(F)F)ccc1OCC(F)(F)F`, the outcome is reported as “inactive”. With `Cn1c(COc2ccccc2)nnc1SCc1nc2ccccc2[nH]1` the outcome was “inactive”. In the case of `Cc1ccc(C)c(/C=C/C(=O)c2ccccc(=O)c2O)c1`, the outcome is reported as “inactive”. For `COc1ccc(C2=Nc3nc(-c4ccccc4)cn3C(c3ccc(OC)cc3)C2)cc1` (stereo unspecified), the outcome was “inactive”. For `N/C(=N\OC(=O)N1c2ccccc2Sc2ccccc21)c1ccccc1`, the outcome was “inactive”. For `CCc1nn2cc(C(=O)c3cc(Cl)ccc3O)cnc2c1-c1ccc(F)cc1`, the outcome was “inactive”. With `CCN(C(C)=O)c1nc(CSc2nnc(NC(C)C)s2)cs1` the outcome was “inactive”. For `CC1CCC(NC(=O)C2c3ccccc3C(=O)N2Cc2cccs2)CC1` (stereo unspecified), the outcome was “inactive”. For `Cn1ncc(Br)c1C(=O)NCc1cccs1`, the outcome was “inactive”. For `O=C(CSc1nnc(-c2ccc(Br)cc2)o1)Nc1cccc2ccccc12`, the outcome was “inactive”. For `O=C(CNc1ccccc1)Nc1ccc(F)cc1`, the outcome was “inactive”. With `O=C(Oc1c(Br)cc([N+](=O)[O-])cc1Br)c1cccnc1` the outcome was “inactive”. In the case of `O=C(Nc1ccc(F)cc1)c1ccccc1F`, the outcome is reported as “inactive”. With `O=C(CCCN1C(=O)CCC1=O)Nc1ccc2c(c1)OCCO2` the outcome was “inactive”. For `CC(C)(C)c1nn(-c2ccccc2)c2[nH]c(=O)c(CNCc3ccco3)cc12`, the outcome was “inactive”. For `O=P(Cc1cc[n+]([O-])cc1)(c1ccccc1)c1ccccc1`, the outcome was “inactive”. With `CCCS(=O)(=O)N1CCCC(C(=O)N2CCN(c3ccccn3)CC2)C1` (stereo unspecified) the outcome was “inactive”. With `COc1ccc(-c2cn[nH]c2-c2ccc(OCc3ccc([N+](=O)[O-])cc3)cc2O)cc1` the outcome was “inactive”. In the case of `CC(Oc1ccc(Cl)cc1)c1ccnn1S(=O)(=O)c1ccccc1` (stereo unspecified), the outcome is reported as “inactive”. For `CCOC(=O)c1cc2sc(C)cc2n1CC(=O)NCc1ccc(F)cc1`, the outcome was “inactive”. With `Cc1ccc(C(C)C)cc1C(=O)CC1(O)C(=O)N(C)c2ccccc21` (stereo unspecified) the outcome was “inactive”. For `CCn1ncc(/C=C/C(=O)NCc2cn(C)nc2C)c1C`, the outcome was “inactive”. With `O=S(=O)(Nc1ccc(N=Nc2ccc(O)c3ccccc23)cc1)c1ccccc1` the outcome was “inactive”. With `O=C(CSc1ncn[nH]1)Nc1cccc2ccccc12` the outcome was “inactive”. For `COC(=O)COc1ccc(S(=O)(=O)Nc2ccccc2SC)cc1`, the outcome was “inactive”. In the case of `COc1ccc(OC)c(NC(=O)c2ccccc2NS(=O)(=O)c2cccc3cccnc23)c1`, the outcome is reported as “inactive”. For `CCn1c(CNC(=O)c2cccc(C)c2)nc2ccccc21`, the outcome was “inactive”. In the case of `S=c1nc(-c2ccccc2)oc2c1CCCC2`, the outcome is reported as “inactive”. For `CCC(=O)c1cn(Cc2ccc(C#N)cc2)c2ccccc12`, the outcome was “inactive”. In the case of `O=c1c2oc3ccccc3c2ncn1Cc1ccc(Cl)cc1`, the outcome is reported as “inactive”. In the case of `Cc1[nH]n(-c2ncc(-c3ccc(Cl)cc3)s2)c(=O)c1C(c1ccc(Cl)cc1)C(C#N)C#N` (stereo unspecified), the outcome is reported as “inactive”. For `Cc1ccc(-n2nc(C)c(C3C(C#N)=C(N)Oc4c3c(=O)oc3ccccc43)c2Cl)cc1` (stereo unspecified), the outcome was “inactive”. In the case of `Cc1snc(S(=O)(=O)/C(C#N)=N\Nc2ccccc2)c1C#N`, the outcome is reported as “inactive”. In the case of `COc1ccc(CCC(=O)N2CCC3(CC2)OCCO3)cc1`, the outcome is reported as “inactive”. In the case of `O=C(Nc1ccc2snnc2c1)Nc1cccc2ccccc12`, the outcome is reported as “inactive”. With `CC1OC(Nc2cccc3ccccc23)C(O)C(O)C1O` (stereo unspecified) the outcome was “inactive”. In the case of `CC(C(=O)Nc1cc([N+](=O)[O-])ccc1Cl)N1CCN(c2ccccc2O)CC1` (stereo unspecified), the outcome is reported as “inactive”. In the case of `CCCCNC(=O)Oc1cccc(N2CCCC2=O)c1`, the outcome is reported as “inactive”. With `CCOC(=O)c1sc(NC(=O)Nc2ccc(Cl)cc2)cc1C` the outcome was “inactive”. With `Cc1ccnc2nc(C(=O)Nc3ccc4c(c3)OCO4)nn12` the outcome was “inactive”. With `CC(C)c1ccc(NC(=O)Nc2cc3sccc3n2C)cc1` the outcome was “inactive”. With `CCOC(=O)CN(C)Cc1c[nH]c2ccccc12` the outcome was “inactive”. For `Cc1[nH][nH]c(=O)c1C(c1ccc(O)c([N+](=O)[O-])c1)c1c(C)[nH][nH]c1=O`, the outcome was “inactive”. With `O=c1[nH][nH]c(-c2ccccc2O)c1C(C[N+](=O)[O-])c1cccc(Cl)c1` (stereo unspecified) the outcome was “inactive”. With `CCCc1[nH][nH]c(=O)c1C(c1ccc(Br)cc1)C(C#N)C#N` (stereo unspecified) the outcome was “inactive”. In the case of `CCCCCC(=O)Nc1ccc2ccccc2c1`, the outcome is reported as “inactive”. For `O=C(CSc1nnc(-c2ccc(O)cc2)n1-c1ccccc1)CC(=O)Nc1ccccc1`, the outcome was “inactive”. With `O=C(O)CCc1nnc2n(Cc3ccc(F)cc3)c(=O)c3ccccc3n12` the outcome was “inactive”. With `COc1cc(CNc2ccc(CNc3ncn[nH]3)cc2)ccc1OCC(=O)NC(C)(C)C` the outcome was “inactive”. In the case of `O=S(=O)(NCc1ccccc1)c1cccc(S(=O)(=O)N2CCOCC2)c1`, the outcome is reported as “inactive”. With `Cn1c(CC(=O)Nc2ccc(Cl)c(Cl)c2)nnc1SCC(=O)Nc1nccs1` the outcome was “inactive”. With `O=C(COC(=O)c1n[nH]c2ccccc12)NC(=O)NC12CC3CC(CC(C3)C1)C2` the outcome was “inactive”. With `Oc1ccc(C=Nc2cccc3ncccc23)c(O)c1` the outcome was “inactive”. With `O=C(COc1ccccc1)NC(=S)Nc1ccc2c3c(cccc13)CC2` the outcome was “inactive”. With `Cc1c(C)n(Cc2ccccc2)c2ncnc(NN)c12` the outcome was “inactive”. For `O=C(NCCCN1CCCC1=O)c1ccc(Cl)c(NS(=O)(=O)c2ccc(F)cc2)c1`, the outcome was “inactive”. For `Cc1ccc(NC(=O)C(=O)NCCOc2ccccc2Cl)cc1`, the outcome was “inactive”. In the case of `CN(CCC(=O)Nc1ccc(Br)cc1)Cc1ccccc1`, the outcome is reported as “inactive”. In the case of `COc1ccccc1CC(=O)N1CCN(c2ccccn2)CC1`, the outcome is reported as “inactive”. For `COC(=O)c1ccc2nc(C(F)(F)F)[nH]c2c1`, the outcome was “inactive”. With `O=c1cc(-c2ccc([N+](=O)[O-])cc2)nc2cc(-c3ccc(Cl)cc3)[nH]n12` the outcome was “inactive”. For `COC(=O)c1c(C(=O)OC)c(-c2cccc(C)c2)n2c1CS(=O)(=O)C2`, the outcome was “inactive”. With `O=C(NCc1ccc2c(c1)OCO2)c1ccc(-n2cnnn2)cc1` the outcome was “inactive”. For `COC(=O)c1ccccc1NC(=O)CS(=O)(=O)Cc1nc(-c2ccc(C)cc2)oc1C`, the outcome was “inactive”. In the case of `COCCn1cc(C(=O)N2CCC(C)CC2)c2c3ccccc3n(C)c2c1=O`, the outcome is reported as “inactive”. With `C=CCNc1ncnc2c1[nH]c1ccc(Cl)cc12` the outcome was “inactive”. In the case of `C=CCNc1ncnc2c1[nH]c1ccc(C)cc12`, the outcome is reported as “inactive”. In the case of `O=c1cc(Cc2ccccc2)[nH]c(=S)[nH]1`, the outcome is reported as “inactive”. With `CCNC(=O)COC(=O)CCC(=O)c1cccs1` the outcome was “inactive”. With `Cc1cccc(OCC(=O)N2CCN(Cc3ccncc3)CC2)c1` the outcome was “inactive”. With `O=C(CN(c1ccc(F)cc1)S(=O)(=O)c1ccc2c(c1)OCCO2)NCc1cccnc1` the outcome was “inactive”. In the case of `COc1ccc(-c2ccc3c(N)c(C(=O)c4cccc(OC)c4)sc3n2)cc1`, the outcome is reported as “inactive”. For `N#Cc1nc(-c2ccco2)oc1NCCCN1CCOCC1`, the outcome was “inactive”. With `CCSc1cc(N2CCCC2)nc(-c2cccc(C)c2)n1` the outcome was “inactive”. With `COc1cccc(-n2c(SCC(=O)Nc3ccc4c(c3)CCC4)nc3ccccc3c2=O)c1` the outcome was “inactive”. For `CCOc1ccc(NC(=O)CCC(=O)n2nc(C)cc2C)cc1`, the outcome was “inactive”. For `Cc1ccc(CNC(=O)C2CCCN(S(=O)(=O)c3c(C)noc3C)C2)cc1` (stereo unspecified), the outcome was “inactive”. For `O=C(c1ccccc1S(=O)(=O)NCc1ccccc1)N1CCCC1`, the outcome was “inactive”. In the case of `CC(=O)Nc1ccc(-n2nnnc2SCC(=O)Nc2cccc(NC(=O)c3ccco3)c2)cc1`, the outcome is reported as “inactive”. With `O=[N+]([O-])c1ccccc1/C=N/N1CCN(c2ccncc2S(=O)(=O)N2CCCCC2)CC1` the outcome was “inactive”. For `C=CCNC(=O)CC(=O)N/N=C/c1ccc(C(=O)OC)cc1`, the outcome was “inactive”. For `Cc1ccc(Cn2c(=N)n(CC(=O)c3ccc([N+](=O)[O-])cc3)c3ccccc32)cc1`, the outcome was “inactive”. For `COC(=O)c1ccc(Nc2cc(C)nc3ccccc23)cc1`, the outcome was “inactive”. For `COc1ccc(/C=N/NC(=O)CC(=O)NCc2cccnc2)cc1`, the outcome was “inactive”. With `Cc1ccc(C(=O)NC(=S)Nc2cccc3c(C)cc(C)nc23)cc1` the outcome was “inactive”. In the case of `COc1ccc2nc(-c3ccccc3)cc(OC)c2c1`, the outcome is reported as “inactive”. For `CN1c2ccccc2C(C)(C)[C@]12C=Cc1cc(O)ccc1O2`, the outcome was “inactive”. For `CC(=O)Nc1cccc(OC(=O)c2ccoc2C)c1`, the outcome was “inactive”. With `Nc1ccc(C2(c3ccc(N)cc3)c3ccccc3-c3ccccc32)cc1` the outcome was “inactive”. In the case of `Cc1ccc(C(=O)NCC(=O)OCC(=O)N2CCCc3ccccc32)cc1`, the outcome is reported as “inactive”. In the case of `O=C(N/N=C/c1cn(-c2ccccc2)nc1-c1ccc(F)cc1)c1ccc2c(c1)OCO2`, the outcome is reported as “inactive”. With `O=C(NNC(=O)c1ccccc1-n1cccc1)c1ccc(Cl)c(Cl)c1` the outcome was “inactive”. In the case of `O=C(Cn1ncc2c(=O)oc3ccccc3c21)N1CCN(c2ccccn2)CC1`, the outcome is reported as “inactive”. With `CC(C)Nc1cc(C(F)(F)F)nc(-c2ccccn2)n1` the outcome was “inactive”. For `O=C1c2ccccc2C(=O)N1Cc1nc(-c2ccccn2)no1`, the outcome was “inactive”. With `N#Cc1ccc(N=c2ssnc2Cl)cc1` the outcome was “inactive”. In the case of `CC(C)CCNC(=O)C(c1ccco1)N(Cc1ccc(F)cc1)C(=O)c1snc(C(N)=O)c1N` (stereo unspecified), the outcome is reported as “inactive”. With `COc1cc(C2C(C(=O)c3ccc(C)o3)=C(O)C(=O)N2CCc2ccccc2)ccc1O` (stereo unspecified) the outcome was “inactive”. For `NC(=O)c1c(NC(=O)CN2C(=O)CCC2=O)sc2c1CCCCC2`, the outcome was “inactive”. With `CC(C)(C)C1CCc2c(sc(NC(=O)c3cccs3)c2C(=O)N2CCCCC2)C1` (stereo unspecified) the outcome was “inactive”. With `CCOC(=O)c1c(NC(=O)Nc2ccc(C)cc2)sc2c1CCN(C)C2` the outcome was “inactive”. With `O=[N+]([O-])c1ccc(-n2nnnc2-c2ccccc2)c([N+](=O)[O-])c1` the outcome was “inactive”. In the case of `CN(C)C(CNC(=O)Nc1cccc(Cl)c1)c1cccnc1` (stereo unspecified), the outcome is reported as “inactive”. With `Cc1cc2c(c(=O)n1C)C(Cc1ccccc1)C(C#N)=C(N)O2` (stereo unspecified) the outcome was “inactive”.
